Most compounds without a hit are left out; they make up all but 19% or so of the library.
Shiga inhibitor: Shiga toxin inhibition; Vero cells, Shiga toxin protein synthesis inhibition reporter; inhibition, % at 38.7 µM; hit rate 9.2% among 290,000; AID 2315; in the data active means inhibition mostly above about 28%, no sharp cut-off; inactive means mostly below about 43%; further: 0% is about no effect
Pf growth 96h: P. falciparum growth inhibition at 96 hour, primary screen for plastid delayed-death inhibitors. hit rate 6.9% among 320,000. Potency, µM (highest dose often 28.7 µM), for the others: top-dose activity change, negative = inhibition, most hits filed as inhibitors. P. falciparum luciferase reporter growth, 96 h. AID 504834; further: potency means the concentration at half of the fitted maximal effect; on the % scale 0 is the no-effect control and ±100 the full control effect
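Two parasite generations (96 h, 37 C, 5% CO2) of compound exposure in infected erythrocytes (0.05% parasitemia, 2% hematocrit). Luciferase-reporter P. falciparum; decreased luminescence indicates inhibited growth, aimed at apicoplast-acting delayed death.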
Marburg entry inh: blocks Marburg virus binding to or entry into cells; Potency, µM (top dose mostly 37.8 µM), without a hit: at the top dose activity change, negative = inhibition, usual class: inhibitors; hit rate 1.8% among 300,000; Marburg virus pseudotyped entry inhibition, cell reporter; calls by dose curve; tested in HEK293 cells; further: potency means the concentration at half of the fitted maximal effect; on the % scale 0 is the no-effect control and ±100 the full control effect
Pf growth 48h: inhibits P. falciparum growth in the first generation, 48 h; P. falciparum luciferase growth in erythrocytes, 48 h; Potency, µM (titrated, usually from 28.7 µM), without a hit: top-dose activity change, negative = inhibition, most hits filed as inhibitors; hit rate 5.9% among 310,000; further: potency means the concentration at half of the fitted maximal effect; on the % scale 0 is the no-effect control and ±100 the full control effect
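Luminescence readout; reporter = integrated firefly luciferase in P. falciparum. RBC culture at 2% hematocrit, 0.1% parasitemia final, 37 C/5% CO2; decreased signal taken as growth inhibition.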
LASV entry inh: inhibitors of Lassa virus binding or cell entry; Potency, µM (series often up to 37.9 µM), for the others: at the highest dose activity change, negative = inhibition, hits mostly inhibitors; Lassa virus pseudotype entry inhibition, cell reporter; hit rate 1.2% among 300,000; calls by dose curve; tested in HEK293 cells; further: potency means the concentration at half of the fitted maximal effect; on the % scale 0 is the no-effect control and ±100 the full control effect; nearly all actives have a fitted effect of over 50% in size
CHX counter: affects cycloheximide protein synthesis inhibition readout, counter-screen; cell reporter, cycloheximide protein synthesis inhibition counterscreen; max response, %; hit rate 12% among 300,000; AID 2314; in the data active means max response mostly above about 13%, no sharp cut-off; inactive means mostly below about 14%; further: read at 38.3 µM for the half of the compounds with a filed dose; 0% is about no effect
Numbers without * were called inactive; ? = inconclusive; . = no result given; + = active, no number; [ ] = another dose, or the depositor's remark. Unless noted, the call rests on the fitted dose curve; in most records, active means well fitted inhibition curve with a large enough effect; inconclusive means small, poorly fitted or top-dose-only effect, or another doubt; inactive means no such curve, though single readings can be large or run the other way.

SMILES | Shiga inhibitor | Pf growth 96h | Marburg entry inh | Pf growth 48h | LASV entry inh | CHX counter
CC1CC(NC(=O)c2c(O)nc3sccn3c2=O)CC(C)(C)C1 (centres undefined) | . | ? | ? | 13.1µM* | -17.6% | .
O=C1NN=C(c2ccc(Cl)cc2)CC1c1cccc(Br)c1 (centres undefined) | 9.5 | 12.3% | 9.7%[46.1 µM] | 4.15µM* | 3.3% | 1.5
O=C(NCCOCCn1c(=O)oc2ccccc21)Nc1cccc(Cl)c1 | . | . | 2.5%[46.1 µM] | . | -3.0%[46.1 µM] | .
Cc1cccc(-c2cc3nc4c(c(N5CCCC(O)C5)n3n2)CCC4)c1 (centres undefined) | -4.7 | -30.9% | ? | 6.57µM* | ? | -1.9
CCOC(=O)C1CCN(C(=O)c2cc(C(C)(C)C)nn2Cc2ccccc2)CC1 | -22.8 | 1.17µM* | . | 1.17µM* | . | -0.9
O=C(NCCCc1ccccc1)c1cccc(NC(=O)C2CC2)c1 | . | . | . | . | -11.5%[46.1 µM] | .
CCc1nnc(NC(=O)CSc2nnc(-c3ccc(S(=O)(=O)N4CCCC4)cc3)n2CC)s1 | 8.6 | ? | -6.1% | ? | -0.3% | 23.6*
COc1cc([C@@H]2CC=C(C(=O)O)CN2S(=O)(=O)c2ccc(C)cc2)cc(OC)c1OC | . | 31.8% | . | ? | . | .
CSCCC(NC(=O)c1ccccc1Br)C(=O)NCC(c1ccco1)N1CCCCC1 (centres undefined) | . | 9.28µM* | -2.2% | ? | -6.3% | .
CCOC(=O)C1CCN(C(c2ccc(C)cc2)c2c(O)cc(C)n(CCOC)c2=O)CC1 (centres undefined) | . | . | . | . | 0.5%[46.1 µM] | .
CCCc1nc2oc3c(NCCOCCO)ncnc3c2c2c1COC(C)(C)C2 | -12.9 | 3.7µM* | -19.9% | -1.2% | -2.8% | 3.1
CCOc1ccc(NC(=O)COC(=O)Cn2cnnn2)cc1OCC | -10.8 | ? | -4.1% | 14.8% | 7.1% | -1.5
Cn1nnc(NC(=O)c2cccs2)n1 | 14.9 | -19.5% | 23.3%[46.1 µM] | 26.5% | 8.2%[46.1 µM] | 10.2
CCC1=C(c2ccc(C)cc2)S(=O)(=O)N=C1N1CCC(C(=O)N2CCCCC2)CC1 | . | . | . | . | -5.4%[46.1 µM] | .
COc1ccc(CNC(=O)c2ccccc2NC(=O)C2=CSCCO2)c(OC)c1 | -1.7 | ? | . | ? | . | -2.5
COc1ccc(-n2nc(C)c3onc(C)c3c2=O)cc1 | 14.8 | 14.0% | 19.9% | ? | -3.1% | -1.8
Cc1ccc2nc(-c3ccc(NS(C)(=O)=O)cc3)cc(-c3ccccc3)c2c1 | -17.8 | ? | -15.5% | ? | -17.9% | -4.3
Cc1cc(OCC(=O)O/N=C(\N)c2ccccc2)ccc1Br | + | -22.6% | 18.2% | 22.4% | ? | 33.2*
CCOC(=O)Nc1nc(-c2ccc(F)cc2F)cs1 | 12.0* | ? | 11.4% | 105.5% | ? | 54.5*
CCCc1noc2c1/C(=N\O)CC(c1ccccc1)C2 (centres undefined) | 12.5 | ? | 4.6% | 9.28µM* | -10.1% | -2.0
C/C(=N\Nc1cccc(C(F)(F)F)c1)c1ccc(O)cc1 | 50.5* | -19.1% | 6.4%[46.1 µM] | -29.1% | . | 22.6
CC(C)(C)SC(=O)CC1NS(=O)(=O)OC2CCCCC12 (centres undefined) | -12.5 | -23.0% | . | -15.5% | . | -2.4
Cc1ccc(-n2nnnc2SCC(=O)NC(=O)Nc2ccc3c(c2)OCCO3)cc1 | 74.8* | -25.5% | 18.0% | 28.9% | 16.7% | 23.5*
CCOC(=O)c1sc(NC(=O)C2=COCCO2)c(C#N)c1C | . | 57.2% | ? | 30.0% | -19.1%[46.1 µM] | .
CCCCc1ccc(NC(=O)Nc2c(C)n(C)n(-c3ccccc3)c2=O)cc1 | 15.6 | ? | . | 2.0% | . | 0.9
CCCCN(CCCC)S(=O)(=O)c1ccc2oc(C(=O)NCc3ccc(C)cc3)c(C)c2c1 | . | . | . | . | -1.3%[46.1 µM] | .
Cc1ccc2nc(-c3ccncc3)cc(-c3ccccc3)c2c1 | -11.0 | 9.28µM* | 13µM* | 10.4µM* | -1.5% | -1.7
